A selection: hits, their analogues and other compounds. The true share with any hit is near 0.92%.
MEP2-GFP yeast – yeast TOR pathway MEP2-GFP modulation; S. cerevisiae MEP2-GFP strain, flow cytometry GFP, 3 h; 100% = DMSO control level; GFP response vs DMSO, % at 10 µM; 330,000 compounds, 0.51% hits;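 active = GFP response versus DMSO above a set limit, roughly screen mean plus 3 SD, cut at about 180% in these data; inconclusive = fewer than 70 cells counted for a yeast strain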;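 note: median GFP fluorescence of the barcode-gated MEP2-GFP cells per well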
LAP4 TOR yeast – modulators of TOR pathway LAP4-GFP in S. cerevisiae; GFP response vs DMSO, % at 10 µM; AID 2023; 320,000 compounds, 0.34% hits; S. cerevisiae LAP4-GFP multiplex, flow cytometry GFP, 3 h; median GFP as percent of DMSO wells;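 active = GFP response vs DMSO above a set limit, about the screen mean plus 3 SD, cut at about 150% in these data; inconclusive = under 70 cell events counted for the yeast strain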
CIT2-GFP yeast – modulators of TOR pathway CIT2-GFP in S. cerevisiae | GFP response vs DMSO, % at 10 µM | S. cerevisiae CIT2-GFP strain, flow cytometry, 3 h; 100 means same as DMSO wells | AID 2029 | 320,000 compounds, 0.065% hits;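 active = GFP response relative to DMSO above a set limit, near the screen mean plus 3 SD, cut at about 150% in these data; inconclusive = Fewer than 70 cells measured for a yeast strain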;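 note: ratio of well median GFP fluorescence to mean of DMSO wells on the plate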
RPL19A-GFP yeast – yeast TOR pathway RPL19A-GFP modulation | 330,000 compounds, 0.3% hits | AID 2025 | percent response vs DMSO, % at 10 µM | S. cerevisiae RPL19A-GFP strain, flow cytometry, 3 h; stronger effect = lower value;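 active = percent response vs DMSO below 50%; inconclusive = fewer than 70 events counted for the yeast strain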;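 note: median channel GFP fluorescence of the barcoded RPL19A-GFP strain; ratio of sample median GFP to plate DMSO average so 100% = DMSO; lower means less RPL19A-GFP as with rapamycin TOR inhibition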
AGP1 TOR yeast – alters AGP1-GFP fluorescence in TOR pathway yeast screen; S. cerevisiae AGP1-GFP multiplex flow cytometry, 3 h; GFP as percent of DMSO wells; GFP response vs DMSO, % at 10 µM; 320,000 compounds, 0.02% hits; AID 2066;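 active = GFP response relative to DMSO above a set limit, near screen average plus 3 SD, cut at about 150% in these data; inconclusive = fewer than 70 cells counted for the yeast strain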;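 note: median GFP channel fluorescence of the gated AGP1 strain per well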
LAP4 cherry2 – reconfirmed LAP4-GFP TOR pathway modulator in yeast; GFP response vs DMSO, % at 10 µM; shares compounds with LAP4 TOR yeast; 590 compounds, 20% hits; S. cerevisiae LAP4-GFP strain, flow cytometry GFP, 3 h;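 active = GFP signal as percent of the solvent control above about 150%, meaning raised reporter expression, limit read from the data; inconclusive = fewer than 70 cells counted in the well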;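 note: ratio of well median GFP fluorescence to plate DMSO mean so 100% = DMSO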
MEP2 cherry2 – yeast MEP2-GFP modulation, second cherry pick. AID 2622. GFP response vs DMSO, % at 10 µM. 590 compounds, 10% hits. shares compounds with LAP4 TOR yeast. S. cerevisiae MEP2-GFP strain, flow cytometry GFP, 3 h;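 active = GFP signal above 150% of the solvent control wells, that is a rise of more than half; inconclusive = fewer than 70 yeast cells counted in the well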;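 note: median channel GFP fluorescence of all gated yeast cells per well; ratio of median GFP to plate DMSO average so 100% = DMSO level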
RPL19A GFP CP2 – reconfirmed modulator of RPL19A-GFP TOR reporter in yeast. shares compounds with LAP4 TOR yeast. S. cerevisiae RPL19A-GFP strain, flow cytometry GFP, 3 h; stronger effect = lower value; 100% means same as DMSO wells. GFP response vs DMSO, % at 10 µM. 590 compounds, 3% hits. AID 2623;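 active = under 65% GFP response relative to DMSO; inconclusive = yeast strain with under 70 measured events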;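 note: median GFP channel fluorescence per well over the all cells gate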
CIT2 GFP CP2 – yeast CIT2-GFP TOR reporter modulation, second cherry pick; 590 compounds, 8% hits; GFP response vs DMSO, % at 10 µM; S. cerevisiae CIT2-GFP strain, flow cytometry GFP, 3 h; DMSO control wells read 100%; shares compounds with LAP4 TOR yeast; AID 2624;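 active = GFP response vs DMSO above about 150%, limit read from the data; inconclusive = fewer than 70 events counted for a yeast strain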;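 note: median green fluorescence per well over all gated yeast cells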
AGP1 GFP CP2 – second confirmation of modulators of TOR reporter AGP1-GFP in yeast | shares compounds with LAP4 TOR yeast | 590 tested, under 10 active | percent response vs DMSO, % at 10 µM | S. cerevisiae AGP1-GFP strain, flow cytometry GFP, 3 h;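 active = over 150 percent of DMSO response; inconclusive = yeast strain measured with under 70 events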;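 note: median GFP channel fluorescence over all cells without mother daughter split; sample median GFP divided by mean DMSO control so 100% equals DMSO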
s288c autofluor – compound is autofluorescent in yeast s288c cells; shares compounds with LAP4 TOR yeast; S. cerevisiae s288c, 520 nm autofluorescence, flow cytometry, 3 h; stronger effect = higher value; zero means same as solvent-only cells; fluorescence change (kMESF span) at 33 µM; 610 tested, under 10 active; AID 2757;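 active = fluorescence span over the dose series, or activity score, above about 33, limit read from the data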
The depositor's hits bear a star; ? = inconclusive; nt = no result shown; ! = a repeat was not active; [ ] = another dose, or the depositor's remark.

SMILES	MEP2-GFP yeast	LAP4 TOR yeast	CIT2-GFP yeast	RPL19A-GFP yeast	AGP1 TOR yeast	others
CN1C(=O)C(=Cc2ccc(Sc3ccccc3)o2)C(=O)N(C)C1=S	99.4	175.9*	82.8	74.2	78.2
O=c1ccc2cc(OC3O[C@H](CO)[C@@H](O)[C@H](O)[C@H]3O)c(O)cc2o1 (some centres not stated)	208.1*[may fluoresce violet]	94.0	?	41.0*[may fluoresce violet]	?
Nc1c(C(=O)NCC2CCCO2)c2nc3ccccc3nc2n1Cc1ccco1 (configuration not stated)	518.0*[may fluoresce violet]	98.7	?	97.2	17.7
COc1ccc(C2(c3cccc(O)c3OC)CCN(C(C)=O)CC2)cc1O	101.7	125.7	99.4	101.8	91.2
Cc1nc2ccccc2c(=O)n1-c1cc(F)ccc1F	91.3	95.0	103.0	87.6	95.8
Oc1ccc2c3c1O[C@H]1c4[nH]c5ccccc5c4C[C@@]4(O)[C@@H](C2)N(CC2CC2)CC[C@]314	98.6	101.6	84.9	97.7	88.7
C=C[C@@]12CN(C)[C@H]3[C@H]1[C@@]1(C(=O)Nc4ccccc41)C1CC2[C@@H]3CO1	105.9	103.5	95.5	102.0	102.9
C=CCn1c(O)c(C(C)=NCCCn2ccnc2)c(=O)[nH]c1=O	102.3	115.4	92.3	98.8	105.8
N=Cc1c(O)n(-c2ccccc2)c(=O)n(-c2ccccc2)c1=O	216.1*[may fluoresce violet]	94.3	?	80.5	16.9
CCN(CC)c1ccc(C=C2C(=O)NC(=S)NC2=O)cc1	98.0	212.1*	67.5	88.9	91.6
CCCC(=O)c1ccc(CP(=O)(OCC)OCC)o1	310.5*[may fluoresce violet]	nt	nt	36.4*[may fluoresce violet]	nt
CC12CC[C@H]3[C@@H](CCC4(O)C[C@H](O)CCC34/C=N/NC(=O)c3ccccc3[N+](=O)[O-])C1(O)CCC2C1=CC(=O)OC1 (some centres not stated)	106.1	nt	100.1	96.5	103.5
CC[C@@H]1C(=O)OC[C@@H]1Cc1cncn1C	99.8	111.2	88.8	105.9	94.8
CCC(C)N1C(=O)/C(=C\c2cnc(N(C)C)nc2)C(=O)NC1=S (configuration not stated)	89.4	161.8*	79.6	97.2	93.7
Cc1n[nH]c(C)c1CCN	235.2*[may fluoresce violet]	65.6	?	59.5	?
O=C1CC[C@@]2(O)[C@H]3Cc4ccc(O)c5c4[C@@]2(CCN3CC2CC2)[C@H]1O5	143.8	154.6*	102.1	84.5	117.3
Cc1ccc(N2C(=O)/C(=C/c3ccc(CN(CCC#N)S(C)(=O)=O)o3)C(=O)NC2=S)cc1C	198.2*[may fluoresce violet]	97.4	?	64.4	22.9
O=c1c2ccccc2[nH]c(=S)n1-c1ccc2c(c1)OCCO2	105.8	100.4	99.9	102.9	103.1
O=C1NC(=O)C(=Cc2ccc(-c3ccc(F)cc3O)o2)C(=O)N1	90.0	116.0	68.5	93.7	82.1
Cc1ccc(-n2c(O)c(C=N)c(=O)n(-c3ccc(C)cc3)c2=O)cc1	102.9	96.7	102.9	101.5	99.0
Cc1ccc2c(c1)C1CN(C)CCC1N2C(=O)CCCN1C(=O)c2cccc3cccc(c23)C1=O (configuration not stated)	95.7	105.0	99.6	95.6	101.3
COC(=O)C1=C(c2ccc(F)cc2F)C[C@@H]2CC[C@H]1N2C(=O)NCCOc1ccc(OC)cc1	91.3	90.8	90.2	95.2	93.2
CC[C@@H]1C(=O)OC[C@@H]1Cc1cncn1C	404.1*![may fluoresce violet]	107.4	?	43.1*![may fluoresce violet]	?
COP(=O)(Cc1ccc(C#N)o1)OC	107.3	nt	nt	102.8	nt
Cc1ccsc1/C=C1\C(=O)NC(=S)N(C)C1=O	87.1	51.8	89.7	55.1	56.4	LAP4 cherry2=103.2;MEP2 cherry2=127.5;RPL19A GFP CP2=66.8;CIT2 GFP CP2=79.3;AGP1 GFP CP2=64.4;s288c autofluor=-1.4
SMILES	MEP2-GFP yeast	LAP4 TOR yeast	CIT2-GFP yeast	RPL19A-GFP yeast	AGP1 TOR yeast	others
CC1(C)C[C@H]2C=C(C=O)[C@]3(C=O)C[C@]3(C)[C@H]2C1	121.7	149.4	103.0	61.0	70.4	LAP4 cherry2=198.1*;MEP2 cherry2=201.3*;RPL19A GFP CP2=78.6;CIT2 GFP CP2=187.7*;AGP1 GFP CP2=91.3;s288c autofluor=1.4
COc1cc([C@H]2OC[C@H]3[C@@H]2CO[C@@H]3c2cc(OC)c(O[C@@H]3O[C@H](CO)[C@@H](O)[C@H](O)[C@H]3O)c(OC)c2)cc(OC)c1O[C@H]1O[C@@H](CO)[C@H](O)[C@@H](O)[C@@H]1O	101.2	101.5	94.2	99.4	107.0
CNC(=O)Nc1ccc(C(=O)N/N=C\C23CC[C@@H](O)CC2(O)CC[C@@H]2[C@@H]3CCC3(C)C(C4=CC(=O)OC4)CCC23O)cc1 (some centres not stated)	200.4*[may fluoresce violet]	92.5	?	45.5*[may fluoresce violet]	19.4
Cc1c(CC(=O)N2C[C@H]3C[C@@H](C2)c2cccc(=O)n2C3)c(=O)oc2c(C)c(O)ccc12	97.6	100.9	99.5	98.7	99.7
CN1C(=O)C(=Cc2ccc(Sc3ccccc3)o2)C(=O)N(C)C1=O	82.2	121.4	70.2	90.3	70.8
Cc1c(CC(=O)N2C[C@H]3C[C@@H](C2)c2cccc(=O)n2C3)c(=O)oc2cc(O)c(Cl)cc12	184.9*[may fluoresce violet]	91.6	?	16.3*[may fluoresce violet]	28.1
O=C(Nc1c(F)cc(F)cc1F)c1cccn(Cc2ccccc2)c1=O	91.6	119.2	90.1	97.2	100.9
COC(=O)c1ccc(NC(=O)CSc2nc3ccc(N4C(=O)C5C6C=CC(C6)C5C4=O)cc3s2)cc1 (configuration not stated)	100.3	105.4	102.6	111.4	106.6
O=C1NC(=O)C(=Cc2ccc(Sc3ccccc3)o2)C(=O)N1	85.3	163.6*	71.3	85.0	61.7

Compound activity deposited in PubChem BioAssay by NMMLSC.
